Screening data: PubChem BioAssay, National Center for Advancing Translational Sciences (NCATS)
This is a sample that favours compounds with a hit; in the whole collection about 12% have one here.
AmpC no deterg: qHTS Inhibitors of AmpC Beta-Lactamase (assay without detergent); P00811; AmpC nitrocefin hydrolysis, absorbance 480 nm, 0.0001% Triton; Potency, µM (titrated, usually from 57.1 µM), without a hit: top-dose activity change, negative = inhibition, usual class: inhibitors; AID 485341, 2010; actives 0.52% (n = 330,000);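 note: plate controls were no compound for no effect and no enzyme for full effect; nearly all actives have a fitted effect of over 20% in size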
Target sequence (P00811 whole entry, looked up): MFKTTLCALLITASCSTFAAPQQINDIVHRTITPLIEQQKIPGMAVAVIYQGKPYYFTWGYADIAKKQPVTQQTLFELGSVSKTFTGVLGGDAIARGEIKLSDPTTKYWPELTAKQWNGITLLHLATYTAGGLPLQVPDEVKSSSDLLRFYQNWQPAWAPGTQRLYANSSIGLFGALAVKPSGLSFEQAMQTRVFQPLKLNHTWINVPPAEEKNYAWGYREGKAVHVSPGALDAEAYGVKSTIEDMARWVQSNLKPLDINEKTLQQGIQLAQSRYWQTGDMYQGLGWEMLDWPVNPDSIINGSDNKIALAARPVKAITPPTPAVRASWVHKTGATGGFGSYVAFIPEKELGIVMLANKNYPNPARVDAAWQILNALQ
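AmpC (5.3 nM in the dispensed reagent) in 20 mM phosphate pH 7.0 with 0.01% (detergent screen) or 0.0001% Triton X-100 was preincubated with compounds for 15 min at room temperature. Nitrocefin was then added from an 800 uM solution, and hydrolysis was followed at 480 nm.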
Sm TGR block: qHTS Assay for the Inhibitors of Schistosoma Mansoni Peroxiredoxins; Schistosoma mansoni thioredoxin glutathione reductase (TGR), Q962Y6; purified TGR, DTNB reduction, TNB absorbance 405 nm; Potency, µM (titrated, usually from 114 µM), for inactives: at the highest dose activity change, negative = inhibition, most hits filed as inhibitors; actives 3% (n = 360,000); AID 485364, 2010; note: % is set by controls: 0 for no effect and ±100 for the full control effect; nearly all actives have a fitted effect of over 60% in size
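TGR 20 nM + NADPH 100 uM (dispensed conc.), cpd preinc 15 min RT; start with NADPH (500 uM addition) then DTNB (15 mM addition). Kinetic TNB absorbance, 405 nm filter. Four-parameter Hill fit across titration.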
Pf growth 48h: Primary qHTS for delayed death inhibitors of the malarial parasite plastid, 48 hour incubation; AID 504832, 2011; P. falciparum luciferase growth in erythrocytes, 48 h; Potency, µM (series often up to 28.7 µM), for the others: top-dose activity change, negative = inhibition, usual class: inhibitors; actives 5.9% (n = 310,000); note: % is set by controls: 0 for no effect and ±100 for the full control effect
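Here the parasites carry a stable luciferase gene and grow inside erythrocytes in Albumax-based RPMI medium with compound for one erythrocytic cycle. Activity is scored as loss of luminescent signal.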
AmpC inh detg: qHTS Inhibitors of AmpC Beta-Lactamase (assay with detergent) | actives 0.041% (n = 370,000) | Potency, µM (top dose mostly 114 µM), for the others: at the top dose activity change, negative = inhibition, hits mostly inhibitors | P00811 | AmpC hydrolysis of nitrocefin, absorbance 480 nm, 0.01% Triton;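 note: 0% = no-compound wells and -100% = no-enzyme wells; nearly all actives have a fitted effect of over 25% in size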
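20 mM phosphate pH 7.0 + 0.01% (detergent screen) or 0.0001% Triton X-100; 5.3 nM AmpC reagent; cpd preinc 15 min RT; nitrocefin (800 uM stock) to start; A480 q20 s × 4 min; Activity was normalised to no-enzyme and no-compound control wells.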
Pf growth 96h: Primary qHTS for delayed death inhibitors of the malarial parasite plastid, 96 hour incubation. Potency, µM (highest dose often 28.7 µM), without a hit: top-dose activity change, negative = inhibition, most hits filed as inhibitors. actives 6.9% (n = 320,000). AID 504834, 2011. P. falciparum luciferase reporter growth, 96 h; note: % is set by controls: 0 for no effect and ±100 for the full control effect
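Erythrocytes infected with luciferase-expressing P. falciparum were dispensed at 2% hematocrit and 0.05% parasitemia (final), then incubated with compounds 96 hours at 37 C in 5% CO2. Luminescence after detection reagent addition reported growth.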
SARS PLpro yeast: qHTS of Yeast-based Assay for SARS-CoV PLP; S. cerevisiae expressing SARS-CoV PLpro, growth rescue; Potency, µM (series often up to 32.9 µM), without a hit: top-dose activity, positive = growth rescue, hits mostly activators; actives 0.19% (n = 330,000); AID 485353, 2010; calls by dose curve; note: 0% is about no effect; nearly all actives have a fitted effect of over 55% in size
* = called active by the depositor; ? = inconclusive; . = not tested or not shown; [ ] = dose if it differs, or a comment. Unless noted, calls come from the whole dose curve; as a rule, active = well fitted curve in the direction sought with a large enough effect; inconclusive = small, poorly fitted or top-dose-only effect, or another doubt; inactive = no such curve, though single readings can be large; an effect the other way counts as inactive or inconclusive. Potency is the fitted concentration of half-maximal effect.

SMILES | AmpC no deterg | Sm TGR block | Pf growth 48h | AmpC inh detg | Pf growth 96h | SARS PLpro yeast
N#Cc1ccc(S(=O)(=O)NC2CCCCNC2=O)cc1 (configuration not stated) | -7.2% | 27.4% | . | -10.0% | -3.7% | 0.6%
CCC(C)N(C(=O)CSc1nnc2ccccn12)C1CCS(=O)(=O)C1 (configuration not stated) | -5.7% | 0.6% | -15.7% | ? | 12.8% | -0.2%
COc1ccccc1/C=N/NC(=O)c1cccc(OC(F)(F)C(F)F)c1 | -32.9% | -1.2% | 1.9% | -7.6% | 5.8% | -10.2%
COC(=O)c1c(C)[nH]c(-c2csc(N)n2)c1C | -1.2% | 8.7% | 18.0% | -1.9% | ? | -4.4%
CCOC(=O)c1ccccc1NC(=O)CSc1cn(CC(=O)N2CCOCC2)c2ccccc12 | . | -9.7% | . | -7.4% | . | .
O=C(CCCC(=O)Nc1cccc(Br)c1)N/N=C/c1cc([N+](=O)[O-])ccc1O | -44.6% | 8.5% | 10.4µM* | -8.5% | 33.6% | 5.4%
O=C(CS(=O)(=O)c1cccc2nsnc12)NCc1ccccc1Cl | . | -2.9% | . | 0.1% | . | .
COC(=O)CCCNC(=O)CC1C(=O)NCCN1Cc1ccoc1 (configuration not stated) | -14.9% | 44.7µM* | 32.4% | 1.3% | 13.1µM* | 0.2%
COc1cc2nc(NCCc3ccccc3)n3nc(-c4cccnc4)nc3c2cc1OC | . | 3.0% | . | 1.1% | . | .
CSc1ccccc1NC(=O)Cn1nc([N+](=O)[O-])cc1C | -35.7% | -6.9% | 19.8% | 2.0% | 0.185µM* | 4.4%
CC(C)N(C1=N/C(=C\c2ccco2)C(=O)N1c1ccccc1)C(C)C | -9.3% | 39.8µM* | . | -8.0% | -18.9% | -1.0%
CCCCNC(=O)Cn1c(=O)cc(C)c2c(C)nn(-c3ccc(CC)cc3)c21 | . | 4.0% | . | 21.6% | . | .
CCOC(=O)c1c(-c2ccc(OC)cc2)csc1NC(=O)CCN1CCOCC1 | 0.5%[2.29 µM] | -3.3% | 11.7µM* | 3.6% | 5.86µM* | 0.4%
CCOC(=O)c1c(-c2ccc(C)o2)csc1NC(=O)CN1CCC(C(N)=O)CC1 | 155.1% | 14.1µM* | ? | 0.8% | ? | 0.1%
CC(C)(C)C(=O)Nc1ccc2nc(SCCOc3ccccc3Cl)sc2c1 | . | 6.6% | . | 8.0% | . | .
CCOC(=O)Cn1c2c(c(=N)c3c1CCC3)CCC2 | -1.8% | -1.2% | 1.04µM* | ? | -0.2% | 3.2%
Cc1csc2nc(O)c(C(=O)NC3CCCCCC3)c(=O)n12 | -16.5% | 2.5% | 11.7µM* | -14.7% | ? | -1.1%
C#CCOCCOCCOCCNc1nc(N2CCN(C(=O)CCCCCCCCCCNC(=O)[C@@H](CCC(=O)O)n3cc(CCCCCN)nn3)CC2)nc(N2CCN(C(=O)CCCCCCCCCCNC(=O)[C@H](CO)n3cc(CCCSC)nn3)CC2)n1 | 171.4% | -14.6% | 4.65µM* | -9.2% | ? | -5.2%
Cc1nc(CCNC(=O)CC2C(=O)NCCN2Cc2ccoc2)nc2c1CCCC2 (configuration not stated) | 15.4% | 28.2µM* | 21.7% | 2.4% | ? | -0.2%
O=C(c1ccco1)N1CCN(S(=O)(=O)c2ccccc2[N+](=O)[O-])CC1 | -2.9% | 2.8% | ? | -5.6% | 68.6% | 0.5%
CCOc1ccc(NC(=O)C2CCCN2S(=O)(=O)c2ccc3c(c2)C(C)(C)C(=O)N3C)cc1 (configuration not stated) | 76.9% | 6.1% | -18.1% | ? | ? | -7.0%
Cc1ccc(S(=O)(=O)N(C)C)cc1NC(=O)COC(=O)/C(=C/c1ccc(F)cc1)c1cccs1 | -29.0% | 5.5% | 1.9% | -6.5% | -2.7% | -1.9%
CCN(CC)S(=O)(=O)c1cc(C)ccc1NC(=S)Nc1cccnc1 | -44.3% | 22.4µM* | -3.0% | -10.9% | 7.7% | -0.3%
COC(=O)c1c(-c2cccs2)csc1NC(=O)COc1ccc(C(C)C)cc1 | . | 12.0% | . | -1.0% | . | .
CCn1c(=O)c(C(=O)CN2CCN(S(=O)(=O)c3cc(C)ccc3C)CC2)c(N)n(Cc2ccccc2)c1=O | -26.4% | -5.4% | ? | -5.4% | 13.1µM* | -14.3%
SMILES | AmpC no deterg | Sm TGR block | Pf growth 48h | AmpC inh detg | Pf growth 96h | SARS PLpro yeast
CN(C(=O)c1ccc2c(c1)C(=O)N(CCC1=CCCCC1)C2=O)C1CCCCC1 | 55.6% | -6.4% | . | 7.5% | 10.4µM* | -6.6%
CCN1CCN(S(=O)(=O)c2ccc(Cl)c(C(=O)N(C)Cc3ccccc3)c2)CC1 | 67.2% | 7.4% | 0.1% | -7.4% | -19.6% | -2.6%
COC(=O)c1cc(NC(=O)c2cc(-c3ccc(C(F)(F)F)cc3)oc2C(F)(F)F)ccc1N1CCOCC1 | 2.6% | -1.2% | 2.08µM* | 2.6% | 1.47µM* | 0.3%
CCN1C(=O)CC(NC2CCN(C(=O)c3ccc(F)cc3)CC2)C1=O (configuration not stated) | -1.1% | 1.9% | 0.8% | -2.3% | ? | 2.0%
COc1ccc(O)c(C(=O)c2cnn(S(=O)(=O)c3ccc(C)cc3)c2)c1 | -3.0% | 35.5µM* | 2.1% | ? | -28.3% | -0.5%
O=C(Nc1ccc(-c2nc3ccccc3[nH]2)cc1)c1ccc2c(c1)OCO2 | -39.9% | 4.1% | 9.28µM* | 1.9% | 5.22µM* | -3.8%
COCCCNC(=O)Cn1c(=O)n(-c2ccc(C)c(C)c2)c(=O)c2c3c(sc21)CCCCC3 | . | 89.1µM* | . | 14.0% | . | .
S=c1[nH]nc(-c2ccc(Br)cc2)n1-c1ccc(Br)cc1 | -42.7% | 16.4% | -4.0% | ? | -23.9% | 2.3%
CCN(CC)S(=O)(=O)c1cc(NC(=O)c2ccc3c(c2)NC(=O)C(C)S3)ccc1C (configuration not stated) | -22.7% | -2.8% | ? | -10.4% | ? | -2.9%
COc1ccc(C(=O)/C=C(\C)NCc2ccc3c(c2)OCO3)cc1 | -21.8% | -8.2% | 4.6% | -3.8% | 10.9% | 2.7%
CCOC(=O)c1cc(-c2ccccc2C)n(CC2CC(c3cccc([N+](=O)[O-])c3)=NO2)n1 (configuration not stated) | 63.8% | -13.1% | ? | -10.9% | ? | 3.2%
CC(C)N1CCC(N2CCN(Cc3cnc(-c4ccccc4)s3)CC2CCO)CC1 (configuration not stated) | -9.3% | 7.0% | -5.1% | 1.5% | ? | -0.4%
COc1ccccc1COCC(O)CN(Cc1ccco1)Cc1ccccc1O (configuration not stated) | 4.7% | -3.4% | 8.28µM* | -5.4% | 5.22µM* | -1.0%
COc1ccc(C(=O)N=C2SC3CS(=O)(=O)CC3N2c2ccc(C(C)=O)cc2)cc1 (configuration not stated) | 8.1% | -1.9% | 4.9% | -6.0% | 16.9% | -4.9%
